Measurements published in PubChem BioAssay AID1851 (National Center for Advancing Translational Sciences (NCATS), 2009).
Out of some 16,000 compounds screened, about 4,000 (25%) were called active. Roughly 26% stayed inconclusive and do not appear here. The list is a sample of the results. Unmarked numbers belong to inactive results. Calls follow the shape of the dose curve; as a rule, active = well fitted curve in the direction sought with a large enough effect; inconclusive = small, poorly fitted or top-dose-only effect, or effect the other way; inactive = no such curve, though single readings can be large or run the other way.

Target: Cytochrome P450 2C9 (Homo sapiens) (UniProt P11712)
Test: Cytochrome panel assay with activity outcomes
Settings: recombinant CYP, pro-luciferin dealkylation, luminescence, p450-cyp2c9; series mostly up to 57.1 µM; activity, negative = inhibition: at the top concentration
% is scaled to controls: 0 for no effect and ±100 for the full control effect.

Cytochrome P450 2C9 (Homo sapiens), sequence (P11712 whole entry, looked up): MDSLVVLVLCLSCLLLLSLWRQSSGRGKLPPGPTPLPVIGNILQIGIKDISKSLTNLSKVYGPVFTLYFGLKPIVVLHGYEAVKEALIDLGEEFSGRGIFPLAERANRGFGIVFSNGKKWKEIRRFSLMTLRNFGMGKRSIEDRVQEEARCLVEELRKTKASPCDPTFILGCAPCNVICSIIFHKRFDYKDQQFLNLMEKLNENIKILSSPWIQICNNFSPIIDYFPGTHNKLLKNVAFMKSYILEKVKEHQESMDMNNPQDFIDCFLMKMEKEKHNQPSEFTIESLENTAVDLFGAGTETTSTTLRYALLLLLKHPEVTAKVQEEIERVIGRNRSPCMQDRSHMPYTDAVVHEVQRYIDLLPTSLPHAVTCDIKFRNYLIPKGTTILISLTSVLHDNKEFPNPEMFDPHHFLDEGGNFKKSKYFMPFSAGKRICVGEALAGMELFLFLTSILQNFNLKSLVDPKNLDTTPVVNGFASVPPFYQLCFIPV

Row | Compound | activity, negative = inhibition | AC50
1 | O=C(c1cnccn1)N1CCC2(CC1)CCN(c1ncccn1)CC2 | 4.53% | –
2 | N#Cc1cccc(-c2nc3cnc(N4CCOCC4)nc3n(C[C@H]3CCCO3)c2=O)c1 | 8.64% | –
3 | Nc1ncnc2c1ncn2C[C@@H](O)C(=O)O | -0.945% [at 11.4 µM] | –
4 | FC(F)(F)c1ccccc1-c1cc(NCc2ccccc2)ncn1 | 1.84% [at 2.29 µM] | –
5 | CC1=CC(=C2C(=O)c3ccccc3C2=O)C=C(C)N1Cc1ccco1 | – | 2.24 µM (active)
6 | CNC(=O)c1nnn(Cc2ccccc2)c1NC(=O)C(F)(F)F | – | 12.6 µM (active)
7 | CS(=O)(=O)c1ccc([C@H](O)[C@H](CO)NC(=O)C(Cl)Cl)cc1 | 12.9% [at 25.6 µM] | –
8 | COc1cccc(C(=O)NCCN2CCN(c3ccc(Cl)cc3)CC2)c1 | 14.4% | –
9 | Cc1cc(O)c(C(C)C)cc1NC(=O)Nc1cccc2ccccc12 | -7.14% [at 11.4 µM] | –
10 | COc1cccc(Cn2c(=O)c(-c3cn(C)c4ccccc34)nc3cnc(N4CCNCC4)nc32)c1 | – | 20 µM (active)
11 | O=C(NCC1CCCO1)c1ccc(CS(=O)(=O)Cc2ccc(F)cc2)o1 (stereo unspecified) | – | inactive
12 | CN1CCC(n2[nH]c(-c3ccccc3)c(Cc3ccccc3)c2=O)CC1 | 0.284% [at 11.4 µM] | –
13 | CN(C)C(=O)c1ccc(-c2nc(NCc3cccs3)c3ccccc3n2)cc1 | -26.2% [at 2.29 µM] | –
14 | CO[C@H]1COC(=O)C/C=C\[C@@H](C)COC(=O)[C@@H](OCc2ccccc2)/C=C\[C@@H]1C | -24.9% [at 11.4 µM] | –
15 | C[C@@H](C(=O)O)c1ccc(C[C@@H]2CCCC2=O)cc1 | -13.5% | –
16 | CC(=O)OC[C@@H]1O[C@H](CCO/N=C(\C)CCN2CCCc3nc(C)c(C)cc32)C=C[C@@H]1OC(C)=O | -1.93% [at 11.4 µM] | –
17 | CN(C)C(=O)c1ccc(-c2cncnc2NC2CCNCC2)cc1 | 15.8% [at 2.29 µM] | –
18 | COc1ccccc1C(=O)NCCn1cc(SCC(=O)Nc2nnc(C)s2)c2ccccc21 | – | 2.24 µM (active)
19 | CCc1nnc(NC(=O)CCC(=O)NCc2ccccc2OC)s1 | -7.86% | –
20 | O=C1C=C(NCCN2CCOCC2)CC(c2ccccc2)C1 (stereo unspecified) | -16.6% | –
21 | COc1ccccc1NC(=O)C1=C(C)Nc2nnnn2C1c1cccc(Br)c1 (stereo unspecified) | – | 14.1 µM (active)
22 | CCCN(C(=S)Nc1ccccc1)C1CCS(=O)(=O)C1 (stereo unspecified) | -18% | –

Row | Compound | activity, negative = inhibition | AC50
23 | COc1cc([C@H](O)C(=O)O)ccc1O | 13.8% | –
24 | COc1ccccc1N1CCN(C(=O)/C=C/c2ccc3c(c2)OCO3)CC1 | – | 14.1 µM (active)
25 | O=C(N[C@@]1(C(=O)O)C[C@@H]1c1ccccc1)c1ccccc1 | 5.78% [at 11.4 µM] | –
26 | Cc1ccccc1NC(=O)/C(=C/c1ccccc1)c1ccccc1 | – | 7.94 µM (active)
27 | COc1ccccc1CNC(=O)Cn1nnc(-c2ccncc2)n1 | – | 7.94 µM (active)
28 | CCOC(=O)N/N=C1/C[C@@H](O)[C@@H](O)[C@@H]2[C@@H]3C(=O)N(C(C)(C)C)C(=O)[C@H]3CC[C@H]12 | -0.388% [at 11.4 µM] | –
29 | Cc1cc(C)cc(-n2nnnc2-c2cn(C)nc2C(F)(F)F)c1 | -29.6% | –
30 | O/N=C/c1cc(Cl)ccc1OCc1cccc2ccccc12 | – | 7.08 µM (active)
31 | CNc1cc(-c2ccccc2CN(C)C)ncn1 | 24.8% [at 2.29 µM] | –
32 | CNC[C@H](O)[C@H](O)[C@H](O)[C@H](O)CO | -13.8% [at 25.6 µM] | –
33 | C[C@@H]1O[C@H](O[C@@H]2[C@H](C)O[C@H](O[C@@H]3[C@H](C)O[C@H](O[C@H]4CC[C@]5(C)[C@@H](CC[C@@H]6[C@H]5C[C@@H](O)[C@]5(C)[C@@H](C7=CC(=O)OC7)CC[C@]65O)C4)C[C@@H]3O)C[C@@H]2O)C[C@H](O)[C@@H]1O | 25.1% [at 25.6 µM] | –
34 | COc1ccc(/C=N/NC(=O)CCCOc2ccc(Cl)cc2Cl)cc1[N+](=O)[O-] | – | 2.24 µM (active)
35 | O=C(O)c1ccc(Oc2nc3ccccc3s2)cc1 | -27% [at 11.4 µM] | –
36 | Cc1ccc(-n2c(SCC(=O)NCc3ccco3)nc3sc4c(c3c2=O)CC(C)(C)SC4)cc1 | – | 2.24 µM (active)
37 | c1ccc2c(NC3CC3)nc(-c3ccoc3)nc2c1 | -17.7% [at 2.29 µM] | –
38 | COc1ccccc1-c1cncnc1-n1ccnc1 | -14.3% [at 2.29 µM] | –
39 | CN[C@@H]1NC(=O)c2ccccc2N1Cc1ccc(F)cc1 | 4.34% [at 11.4 µM] | –
40 | O=C(O)Cc1cc2ccccc2nc1C(=O)O | – | inactive
41 | CN1CCN(C2=Nc3ccccc3Oc3ccc(Cl)cc32)CC1 | 2.74% | –
42 | CSc1nc(C)cc(Nc2ccc(O)c(CN3CCOCC3)c2)n1 | -8.69% [at 11.4 µM] | –
43 | CCCCc1n[nH]c2c1/C(=N/O)CC(c1ccccc1)C2 (stereo unspecified) | – | 2 µM (active)
44 | CC1Cc2ccccc2N1C(=O)Cn1c(=O)cc(O)c2ccccc21 (stereo unspecified) | – | 14.1 µM (active)

Row | Compound | activity, negative = inhibition | AC50
45 | c1ccc(-c2cccc(N3CC[C@@]4(CCCNC4)C3)c2)cc1 | -21.2% | –
46 | CO[C@H]1COC(=O)CCC[C@H](C)[C@@H](OC)COC(=O)C/C=C\[C@@H]1C | 14.4% [at 11.4 µM] | –
47 | C[C@@H](c1ccccc1)N1C(=O)[C@H]2[C@@H]3[C@H](O)C=CC(=O)[C@H]3CC[C@H]2C1=O | 3.06% [at 11.4 µM] | –
48 | O=C1C2Sc3[nH]c(=O)sc3C(c3ccccc3)C2C(=O)N1c1ccccc1 (stereo unspecified) | – | 12.6 µM (active)
49 | CCN(C1CCCCC1)S(=O)(=O)c1ccc(S(=O)(=O)NCc2ccncc2)cc1 | – | 0.0398 µM (active)
50 | COC(=O)CSc1ncc(OC)c(OC)n1 | 6.45% | –
51 | Cc1ccc(S(=O)(=O)CCC(=O)Nc2nc3c(s2)CCCC3)cc1 | – | 1.12 µM (active)
52 | COc1ncc2nc(-c3cccc(C#N)c3)c(=O)n(CCC#N)c2n1 | -2.35% | –
53 | Cc1ccc(CS(=O)(=O)CCC(=O)NCc2ccccn2)cc1 | -25.1% | –
54 | CC(C)(C)N1C(=O)[C@H]2[C@@H]3[C@H](O)C=CC(=O)[C@H]3CC[C@H]2C1=O | 3.18% [at 11.4 µM] | –
55 | Nc1ccc(N(S(=O)(=O)c2ccccc2)S(=O)(=O)c2ccccc2)c(Cl)c1 | – | 3.16 µM (active)
56 | COc1ccccc1CNc1ccnc(-c2ccccc2Cl)n1 | -21.6% [at 2.29 µM] | –
57 | CC1(C)O[C@@H]2O[C@H]([C@H](O)CO/N=C3/[C@H]4O[C@@H]4[C@@H](O)[C@H]4[C@H]3CCn3c(=O)n(-c5ccccc5)c(=O)n34)[C@@H](O)[C@@H]2O1 | 15.4% [at 11.4 µM] | –
58 | COc1ccc2nc(NC(=O)C3CCN(S(=O)(=O)c4cccc5nsnc45)CC3)sc2c1 | -16.2% | –
59 | CC(C)NC[C@H]1CCc2cc(CO)c([N+](=O)[O-])cc2N1 | -7.52% [at 25.6 µM] | –
60 | Cn1nc(C(F)(F)F)c(C(=O)Nc2ccc(F)cc2F)c1Sc1cccc(C(F)(F)F)c1 | – | 1.58 µM (active)
61 | O=C(Nc1ccccc1)c1cc([N+](=O)[O-])ccc1Cl | – | 6.31 µM (active)
62 | COCCNc1ncnc2ccc(-c3ccc(N(C)C)cc3)cc12 | -3.32% [at 2.29 µM] | –
63 | C=CC[C@@H]1C=C[C@H](ON=C(C)C)[C@H](CO)O1 | 12% [at 11.4 µM] | –
64 | CCCC1c2c(ccc3ccccc23)Oc2ccc3ccccc3c21 | -4.51% [at 11.4 µM] | –
65 | Cc1cnc(CNc2ncncc2-c2c(C)noc2C)cn1 | 17.1% [at 2.29 µM] | –
66 | COCCn1c(=O)c(-c2ccccc2)nc2cnc(Oc3cccc(Cl)c3)nc21 | – | 0.501 µM (active)

Row | Compound | activity, negative = inhibition | AC50
67 | CC1(C)O[C@H]2[C@@H](O1)[C@@H](On1nnc3ccc(Cl)cc31)O[C@@H]2[C@@H]1COC(C)(C)O1 | -3.36% [at 11.4 µM] | –
68 | O=C(Cn1cnc2ccccc2c1=O)Nc1nnc(SCc2ccccc2)s1 | – | 8.91 µM (active)
69 | O=C(c1ccc(F)cc1)C1CCN(CCCCc2ccccc2)CC1 | 7.51% | –
70 | CCCC/C=C/C(NC(=O)c1ccc(C(F)(F)F)cc1)c1ccccc1 (stereo unspecified) | – | 2 µM (active)
71 | Fc1ccc(-c2csc(N3CCC(c4ccccc4)C3)n2)cc1 (stereo unspecified) | – | 17.8 µM (active)
72 | CC(C)OC(=O)C(C)(C)Oc1ccc(C(=O)c2ccc(Cl)cc2)cc1 | -71.5% [at 25.6 µM] | –
73 | O=C(N/N=C/c1ccc(F)cc1)c1ccc(Br)cc1 | -7.63% | –
74 | CCOc1ccc(Cl)cc1CNCCNCC(C)O (stereo unspecified) | 6.63% | –
75 | O=C(COC(=O)c1cccnc1Nc1cccc(C(F)(F)F)c1)NCc1ccc2c(c1)OCO2 | – | 3.55 µM (active)
76 | CC(Sc1ccc2c(c1)OCCO2)C(=O)Nc1ncc(Cl)cc1Cl (stereo unspecified) | – | 3.98 µM (active)
77 | O[C@@H](C1=C/C(=C\c2ccncc2)c2ccccc21)c1ccncc1 | – | 0.1 µM (active)
78 | Cc1cc(C(=O)N/N=C/c2cccc(OC(=O)c3ccco3)c2)n[nH]1 | – | 11.2 µM (active)
79 | Cn1cccc1C(=O)N1CCC2(CCCN(c3ccccc3)C2)CC1 | – | 15.8 µM (active)
80 | Clc1ccccc1-c1ccc2ncnc(NC3CCNCC3)c2c1 | 20.4% [at 2.29 µM] | –
81 | O=C1C2=CC[C@@H]3C(=O)N(c4ccc(F)cc4F)C(=O)[C@H]3[C@H]2[C@H](O)[C@H]2O[C@H]12 | 4.69% [at 11.4 µM] | –
82 | CCC(=O)Nc1nonc1-c1nc2ccccc2n1N(C(=O)CC)C(=O)CC | – | 10 µM (active)
83 | COCC(=O)N1CCC[C@@]2(CCN(Cc3ccccc3OC)C2)C1 | 6.92% | –
84 | COc1ccccc1N1CCN(Cc2cc(=O)n3ccsc3n2)CC1 | 32.3% | –
85 | O=C(N/N=C1/C[C@@H](O)[C@@H](O)[C@@H]2[C@@H]3C(=O)N(Cc4ccccc4)C(=O)[C@H]3CC[C@@H]12)OCc1ccccc1 | 9.14% [at 11.4 µM] | –
86 | CSC1=N/C(=C\c2ccc(Br)o2)C(=O)S1 | – | 39.8 µM (active)
